Mtb FBA inh – Mtb FBA enzyme inhibitors, primary screen, biochemical, fluorescence, strain H37Rv | Fructose-bisphosphate aldolase (Mycobacterium tuberculosis (strain ATCC 25618 / H37Rv)), … | AID 588726, 2011 | purified M. tuberculosis FBA, fluorescence read-out | 360,000 compounds, 2.3% hits | inhibition, % at 1 µM; in the data active = inhibition above about 27%;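 also: 0% = vehicle and 100% = reference inhibitor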
RecA splice inh – Mtb RecA intein splicing inhibitors, primary screen, biochemical, fluorescence, HTS | Protein RecA (Mycobacterium tuberculosis (strain ATCC 25618 / H37Rv)), P9WHJ3 | cell-free RecA intein splicing | 290,000 compounds, 0.75% hits | AID 2221, 2009 | inhibition, % (concentration not given with the values); in the data active = inhibition above about 30%;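 also: 0% = vehicle wells and 100% = reference inhibitor control wells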
Target sequence (P9WHJ3 whole entry, looked up, canonical isoform): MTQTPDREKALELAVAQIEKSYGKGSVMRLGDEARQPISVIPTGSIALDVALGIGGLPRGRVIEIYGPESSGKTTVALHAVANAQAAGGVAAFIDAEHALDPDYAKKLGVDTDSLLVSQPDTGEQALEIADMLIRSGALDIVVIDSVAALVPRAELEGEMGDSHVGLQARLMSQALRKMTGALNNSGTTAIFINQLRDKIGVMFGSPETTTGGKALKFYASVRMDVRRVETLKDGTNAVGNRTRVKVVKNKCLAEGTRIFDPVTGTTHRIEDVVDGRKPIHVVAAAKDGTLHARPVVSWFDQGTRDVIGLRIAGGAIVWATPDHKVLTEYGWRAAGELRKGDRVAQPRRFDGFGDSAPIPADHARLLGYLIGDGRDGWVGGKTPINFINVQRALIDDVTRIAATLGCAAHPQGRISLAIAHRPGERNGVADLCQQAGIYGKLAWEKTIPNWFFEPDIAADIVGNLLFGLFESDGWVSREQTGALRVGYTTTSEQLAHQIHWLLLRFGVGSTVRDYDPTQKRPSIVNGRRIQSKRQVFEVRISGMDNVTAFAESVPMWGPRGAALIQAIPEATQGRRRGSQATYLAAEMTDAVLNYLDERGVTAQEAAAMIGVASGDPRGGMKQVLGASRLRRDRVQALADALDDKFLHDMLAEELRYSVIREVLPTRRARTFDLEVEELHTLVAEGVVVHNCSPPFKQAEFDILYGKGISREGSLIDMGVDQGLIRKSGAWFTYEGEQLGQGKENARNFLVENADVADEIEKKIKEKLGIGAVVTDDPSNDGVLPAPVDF
Mtb UGM inh – M. tuberculosis UGM enzyme inhibitors, primary screen, biochemical, fluorescence polarization, single point | purified UGM, fluorescence polarization probe displacement | inhibition, % at 10 µM | 320,000 compounds, 0.06% hits | AID 504406, 2011; in the data active = inhibition above about 10%, passing the limit was not always enough
BH1578 lux ind – inducers of Vibrio cholerae quorum light production without autoinducers, primary screen, BH1578 luxS cqsA deficient, single point; AID 588436, 2011; 350,000 compounds, 0.16% hits; V. cholerae BH1578 lux reporter, luminescence, 6 h; activation, % at 18.7 µM; in the data active = activation mostly above about 9.7%, no sharp cut-off
GDH-TPI counter – GDH-TPI coupling enzyme inhibitors, primary screen, artefact control for M. tuberculosis FBA inhibitor project, biochemical, absorbance, full deck. GDH-TPI coupled enzyme counterscreen, NADH absorbance. AID 588335, 2011. 360,000 compounds, 1.2% hits. inhibition, % at 4.8 µM; in the data active = inhibition above about 30%;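 also: 0% = DMSO wells and 100% = wells lacking the enzyme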
Rv3671c protease – Rv3671c serine protease inhibitors, primary screen, biochemical, fluorescence polarization, M. tuberculosis H37Rv; P9WHR9; inhibition, % at 5.96 µM; 320,000 compounds, 0.048% hits; AID 2606, 2010; in the data active = inhibition above about 38%;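 also: extracellular domain of Rv3671c used as enzyme; 0% = enzyme with DMSO and 100% = no enzyme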
* = called active by the depositor. An excerpt weighted towards active compounds, which were near 4.1% of everything screened.

Results for O=C(Nc1cccc2cccnc12)c1csc(COCCO)n1 ?
Mtb FBA inh: 8; BH1578 lux ind: -1; GDH-TPI counter: 10

Results for CCOP(=O)(c1ccccc1)c1nc(-c2ccccc2Cl)oc1N1CCCCC1 (centres undefined) ?
Mtb FBA inh: 7; RecA splice inh: 24; Mtb UGM inh: 1; BH1578 lux ind: -7; GDH-TPI counter: 16; Rv3671c protease: 5

What do the screens show for `CC(=O)Nc1ccc(S(=O)(=O)Nc2nc3ccccc3nc2Nc2ccc3ccccc3c2)cc1`?
Mtb FBA inh: 11; RecA splice inh: -3; Mtb UGM inh: 0; BH1578 lux ind: 0; GDH-TPI counter: 14; Rv3671c protease: -1

Results for O=c1c2ccccc2nc(/C=C/c2ccc(O)c(O)c2)n1-c1ccccc1 ?
Mtb FBA inh: -6; RecA splice inh: -4; Mtb UGM inh: 0; BH1578 lux ind: inactive; GDH-TPI counter: 43*; Rv3671c protease: -27

What do the screens show for `COc1ccc(OC)c(C2C(C(C)=O)=C(O)C(=O)N2c2ccc(F)cc2)c1` (centres undefined)?
Mtb FBA inh: -2; RecA splice inh: 2; Mtb UGM inh: -2; BH1578 lux ind: -1; GDH-TPI counter: 37*; Rv3671c protease: -4

Results for CN(Cc1ccccc1)c1nc(N)c([N+](=O)[O-])c(NCc2ccccc2)n1 ?
Mtb FBA inh: -1; RecA splice inh: 0; Mtb UGM inh: -1; BH1578 lux ind: 0; GDH-TPI counter: 31*; Rv3671c protease: -14

Results for Nc1nc(Nc2ccccc2)nc(NCc2ccco2)c1[N+](=O)[O-] ?
Mtb FBA inh: 1; RecA splice inh: 2; Mtb UGM inh: 1; BH1578 lux ind: 0; GDH-TPI counter: 30; Rv3671c protease: -31

What do the screens show for `O=C(NN=Cc1ccc([N+](=O)[O-])cc1)c1ccncc1`?
Mtb FBA inh: 0; BH1578 lux ind: -4; GDH-TPI counter: 40*

What do the screens show for `Cc1cc(C)nc(NN2C(=O)/C(=C/c3ccccc3)SC2=S)n1`?
Mtb FBA inh: 1; Mtb UGM inh: -1; BH1578 lux ind: -1; GDH-TPI counter: 34*; Rv3671c protease: -8

What do the screens show for `Cc1ccc2nc(/C(C#N)=C\c3cc(C)n(-c4cccc([N+](=O)[O-])c4)c3C)[nH]c2c1`?
Mtb FBA inh: 0; RecA splice inh: 2; Mtb UGM inh: -2; BH1578 lux ind: 0; GDH-TPI counter: 32*; Rv3671c protease: -1

Results for COc1ccc2nc(/N=C(\N)NC(=O)N3c4ccccc4Sc4ccccc43)nc(C)c2c1 ?
Mtb FBA inh: 8; RecA splice inh: -6; Mtb UGM inh: -1; BH1578 lux ind: inactive; GDH-TPI counter: 2; Rv3671c protease: -17

What do the screens show for `CC(/C=N/NC(=O)c1cccs1)=C\c1ccccc1`?
Mtb FBA inh: -3; RecA splice inh: 3; Mtb UGM inh: -1; BH1578 lux ind: -1; GDH-TPI counter: 32*; Rv3671c protease: -3

How did COc1cc(C=NNC(=O)c2ccc(NS(=O)(=O)c3cccs3)cc2)cc(Br)c1O do in these assays?
Mtb FBA inh: 1; Mtb UGM inh: 0; BH1578 lux ind: inactive; GDH-TPI counter: 52*; Rv3671c protease: 2

How did Cc1c(N=Nc2c(O)n(Cc3ccccc3)c(=O)[nH]c2=O)c(=O)n(-c2ccccc2)n1C do in these assays?
Mtb FBA inh: -5; RecA splice inh: 2; Mtb UGM inh: -1; BH1578 lux ind: 0; GDH-TPI counter: 36*; Rv3671c protease: -35

How did Cc1cc(=O)oc2c3c(cc(OCC(=O)NCCCn4ccnc4)c12)OC(C)(C)CC3 do in these assays?
Mtb FBA inh: active; RecA splice inh: 8; Mtb UGM inh: 2; BH1578 lux ind: 0; GDH-TPI counter: 12; Rv3671c protease: 2

How did CS(=O)(=O)c1ccc(C(=O)OCC(=O)c2ccc(Cl)s2)cc1 do in these assays?
Mtb FBA inh: 3; RecA splice inh: 0; Mtb UGM inh: 1; BH1578 lux ind: 6; GDH-TPI counter: 2; Rv3671c protease: 5

What do the screens show for `O=C(CNS(=O)(=O)c1ccc(Br)cc1)OCc1cc(=O)n2cc(Br)ccc2n1`?
RecA splice inh: -3; Mtb UGM inh: 1; Rv3671c protease: -7

What do the screens show for `CCCCN1CC(=O)N2[C@@H]3c4cc(OC)ccc4OC[C@@H]3[C@H](C(=O)OCC)[C@]2(C)C1=O`?
Mtb FBA inh: 1; BH1578 lux ind: 0; GDH-TPI counter: 1

How did NC(=O)c1cccc(-c2ccnc3c2CC(C(=O)NCc2cccc(Cl)c2)O3)c1 (centres undefined) do in these assays?
Mtb FBA inh: 5; BH1578 lux ind: inactive; GDH-TPI counter: 2

Results for Nc1ccc2nc(-c3ccccc3)sc2c1 ?
Mtb FBA inh: active; RecA splice inh: -1; Mtb UGM inh: -5; BH1578 lux ind: inactive; GDH-TPI counter: 26; Rv3671c protease: 1

What do the screens show for `CC1(C)c2cc(O)ccc2OC1N1CCOCC1` (centres undefined)?
Mtb FBA inh: 4; RecA splice inh: -5; Mtb UGM inh: 2; BH1578 lux ind: 0; GDH-TPI counter: -4; Rv3671c protease: -6

What do the screens show for `CC1CCN(Cc2c(O)ccc3c(=O)c(-c4nc5ccccc5s4)c(N)oc23)CC1`?
Mtb FBA inh: 9; RecA splice inh: 1; Mtb UGM inh: 0; BH1578 lux ind: inactive; GDH-TPI counter: 16; Rv3671c protease: -19

Results for O=C(CN1CCN(C(C(=O)Nc2ccc(F)cc2)c2ccccc2)CC1)NC1CC1 (centres undefined) ?
Mtb FBA inh: 0; Mtb UGM inh: -1; BH1578 lux ind: -1; GDH-TPI counter: 1; Rv3671c protease: 6

What do the screens show for `CCC(=O)N1CCN(c2ccc(NC(=S)NC(=O)c3cccc([N+](=O)[O-])c3)cc2)CC1`?
Mtb FBA inh: -1; RecA splice inh: 0; Mtb UGM inh: 0; BH1578 lux ind: 33*; GDH-TPI counter: 10; Rv3671c protease: -8

Results for CCN=c1scc(C)n1/N=C/c1cc(Br)c(O)c(OC)c1 ?
Mtb FBA inh: 0; RecA splice inh: -15; Mtb UGM inh: -1; BH1578 lux ind: inactive; GDH-TPI counter: 32*; Rv3671c protease: 1

How did Cc1cccn2c(=O)c3cc(C(=O)NCCN4CCOCC4)c(=N)n(Cc4ccc(F)cc4)c3nc12 do in these assays?
Mtb FBA inh: 156*; RecA splice inh: -427; Mtb UGM inh: 2; BH1578 lux ind: 0; GDH-TPI counter: 7; Rv3671c protease: 8

What do the screens show for `CCN(Cc1ccncc1)C(=O)c1cc(COc2c(C)cccc2C)on1`?
Mtb FBA inh: 8; RecA splice inh: 1; Mtb UGM inh: -1; BH1578 lux ind: inactive; GDH-TPI counter: 0; Rv3671c protease: -1

Assay outcomes as filed in PubChem.
